According to PubChem BioAssay (NCATS):
Inconclusive results are not listed. Activity calls are given as the source filed them. The call rests on the fitted dose curve; in most records, active means well fitted cell-killing curve with a large enough effect; inconclusive means small, poorly fitted or top-dose-only effect, or effect the other way; inactive means no such curve, though single readings can be large or run the other way.

Assay: Quantitative highthroughput screen to assess conditional lethalithy of SEM cells grown in RPMI1640 with dialyzed fetal bovine serum (RPMI+ds) (AID 1963884); further: nearly all actives have a fitted effect of over 35% in size
Conditions: SEM B-ALL cells, RPMI+dialyzed FBS, CellTiter-Glo viability, 48 h; series mostly up to 45.8 µM; viability: at the top concentration
Source text: Assay Provider: Jason Cantor Ph.D.
Department of Biochemistry
University of Wisconsin-Madison, Madison, WI, USA
Chemical screening studies have identified drug sensitivities across hundreds of cancer cell lines but most putative therapeutics fail to translate. Discovery and development of drug candidates in models that more accurately reflect nutrient levels in human blood is a major challenge. Here we performed high-throughput screens in conventional versus Human Plasma-Like Medium (HPLM) to identify compounds that were "missed" when screening using the artificial culture condition. Sets of conditional anticancer compounds spanned phases of clinical development and included non-oncology drugs were assessed. […] We also traced conditional phenotypes for several chemotherapeutics to availability of HPLM-specific metabolites and confirmed others for compounds whose reported targets are encoded by nonessential genes. Our findings establish generalizable strategies for exploiting conditional lethality in HPLM to reveal therapeutic candidates and mechanisms of action in cancer cells.
Described herein are the results of each viability screens against three cell lines: NOMO1 (an acute myeloid leukemia cell line); P12-Ichikawa (a T-cell acute lymphoblastic leukemia); and SEM (a B-cell ALL). Each assay was screened using 3 different cell culture media: homemade human plasma-Like medium with 10% dialyzed fetal bovine serum (HPLM+ds); RPMI1640 with 10% untreated FBS and 5mM glucose (RPMI+s); and RPMI1640 with 10% dialyzed fetal bovine serum and 5 mM glucose (RPMI+ds).
PROTOCOL TABLE (as described by Inglese J, Shamu CE and Guy RK. 2007)
SEQUENCE No. (e.g., 1, 2, 3, etc.); […] (e.g., Cells, Incubation, Reagent, etc.); VALUE and DESCRIPTION.
1; Cells; 5 uL; white, solid bottom 1536-well Greiner assay plate.
2; Compounds; 23 nL; Kalypsis pin tool (Wako USA) equipped with a 1536-well pin head to transfer to the assay plates.
3; Incubation; 48 hours; 37C incubation.
4; Reagent; 3 uL; CellTiter Glo (Promega).
5; Incubation; 5 min, room temperature
6; Detection; Luminescence, Viewlux PerkinElmer.
NOTES (numbers refer to Sequence numbers above)
1. Briefly, 5 ul of cell reagent was dispensed using a Multidrop Combi Dispenser. The NOMO1 and SEM cells were plated at 500 cells/well and the P12-Ichikawa line at 1000 cells/well.
2. After seeding the cells, 23 nL of MIPE 4.1 library compounds (in DMSO) were added to each plate using a Kalypsys 1536 Pintool dispenser. Bortezomib at final concentration of […] and DMSO were added to each plate as positive and negative controls respectively. For each screen, MIPE 4.1 compounds were added over an eleven-point concentration range […] in 3-fold dilutions.
3. Each plate was covered with a stainless steel gasketed lid to prevent evaporation and incubated for 48 hour at 37C, 95% relative humidity, and 5% CO2.
4-5. Three microliter CellTilter-GloTM luminescent substrate mix (Promega) reagent was added to the assay plate and incubated at room temperature for 5 min.
6. The luminescence signal was measured using a ViewLux (PerkinElmer) multiplate reader with a 2 second exposure time per plate. Data for each compound were normalized as percent viability such that measurements for DMSO and the empty well controls in each plate were defined as 100% and 0%, respectively.
Potency means the concentration at half of the fitted maximal effect.

Row | Compound | viability | Potency
1 | COc1ccc2c(c1)[C@]13CCCCC1C(C2)N(C)CC3 (stereo not given in full) | 108% (inactive) | 
2 | Cc1ccccc1-n1c(Cn2ncc3c(N)ncnc32)nc2cccc(C)c2c1=O | 103% (inactive) | 
3 | O=C(O)c1nn(Cc2ccc(Cl)cc2Cl)c2ccccc12 | 71% (inactive) | 
4 | CC(C)N[C@@H]1CCn2c(=O)[nH]c3cccc(c32)[C@@H]1O | 96.3% (inactive) | 
5 | C[C@]12CCC(=O)C=C1CC[C@@H]1[C@H]3CC[C@](C)(O)[C@@]3(C)CC[C@@H]12 | 99.8% [at 92.2 µM] (inactive) | 
6 | COc1ccc(C(=O)c2c(C)n(CCN3CCOCC3)c3ccccc23)cc1 | 89.4% (inactive) | 
7 | CC=C(C)C(=O)O[C@H]1C(C)=C2[C@@H]3OC(=O)[C@@](C)(O)[C@@]3(O)[C@@H](OC(=O)CCC)C[C@](C)(OC(C)=O)[C@@H]2[C@@H]1OC(=O)CCCCCCC |  | 0.0332 µM (active)
8 | CCCC[N+]1(C)[C@H]2CC(OC(=O)[C@H](CO)c3ccccc3)C[C@H]1[C@H]1O[C@H]12 (stereo not given in full) | 93.7% (inactive) | 
9 | CC(=Cc1csc(C)n1)[C@@H]1C[C@H]2O[C@@H]2CCC[C@H](C)[C@@H](O)[C@@H](C)C(=O)C(C)(C)[C@@H](O)CC(=O)O1 | 18.3% (inactive) | 
10 | NC1CC1c1ccccc1 (stereo not given) | 93.7% (inactive) | 
11 | COc1cccc2c1[C@]13CCN(CC4CC4)[C@H](C2)[C@]1(OC)CCC(=O)C3 | 79.7% (inactive) | 
12 | O=C(Oc1ccc([N+](=O)[O-])cc1)N1CCN(Cc2cccc(Oc3ccccc3)c2)CC1 | 101% (inactive) | 
13 | CCc1c(C(=O)C(N)=O)c2c(OCC(=O)O)cccc2n1Cc1ccccc1 | 89.2% (inactive) | 
14 | O=C1CCC[C@@H]2[C@H]3CCCN4CCC[C@@H](CN12)[C@@H]34 | 83% (inactive) | 
15 | CCOC(=O)c1cncn1[C@H](C)c1ccccc1 | 95.2% (inactive) | 
16 | CN1C(=O)CCS(=O)(=O)C1c1ccc(Cl)cc1 (stereo not given) | 91.7% (inactive) | 
17 | CC1=C(O)C(=O)C=C2C1=CC=C1[C@@]2(C)CC[C@@]2(C)[C@@H]3C[C@](C)(C(=O)O)CC[C@]3(C)CC[C@]12C |  | 1.87 µM (active)
18 | CC(C)[C@H]1C(=O)N[C@H](CO)Cc2c[nH]c3cccc(c23)N1C | 73% (inactive) | 
19 | O=P1(NCCCl)OCCCN1CCCl (stereo not given) |  | 20.9 µM (active)
20 | CC[C@@H]1[C@@H](C)O[C@@](O)([C@@H](C)[C@H](O)[C@H](C)[C@H]2OC(=O)C=CC=C[C@@H](C)[C@@H]([C@@H](C)[C@@H](O)[C@H](C)[C@@]3(O)C[C@H](O[C@H]4C[C@H](O)[C@H](O)[C@H](C)O4)[C@H](CC)[C@@H](C)O3)OC(=O)C=CC=C[C@@H]2C)C[C@H]1O[C@H]1C[C@H](O)[C@H](O)[C@H](C)O1 |  | 1.87 µM (active)

Row | Compound | viability | Potency
21 | Cc1cc(SCc2sc(-c3ccc(C(F)(F)F)c(F)c3)nc2C)ccc1OCC(=O)O | 97.3% (inactive) | 
22 | CN(C)CCc1ccc(O)cc1 | 81.6% (inactive) | 
23 | Cc1c(N)nc([C@H](CC(N)=O)NC[C@@H](N)C(N)=O)nc1C(=O)N[C@H](C(=O)N[C@@H](C)[C@H](O)[C@@H](C)C(=O)N[C@@H](C(=O)NCCc1nc(-c2nc(C(=O)NCCC[S+](C)C)cs2)cs1)[C@@H](C)O)C(O[C@H]1O[C@H](CO)[C@H](O)[C@@H](O)[C@@H]1O[C@H]1O[C@H](CO)[C@@H](O)[C@H](OC(N)=O)[C@H]1O)c1cnc[nH]1 (stereo not given in full) |  | 4.18 µM (active)
24 | CC(C)(C)[C@]1(O)C[C@@H]2OC(=O)C[C@@]23C(=O)O[C@@H]2OC(=O)[C@H](O)C213 (stereo not given in full) | 106% (inactive) | 
25 | CC(=O)OCC1=C(C(=O)O)N2C(=O)[C@@H](N)[C@@H]2SC1 | 92.9% (inactive) | 
26 | O=c1[nH]c2ccccc2n1CCCN1CCC(n2c(=O)[nH]c3cc(Cl)ccc32)CC1 | 86.9% (inactive) | 
27 | O=C(N[C@H]1CN2CCC1CC2)c1ccc(Cl)cc1 | 73.9% (inactive) | 
28 | C[C@]12CC[C@H]3[C@@H](CCC4=CC(=O)CC[C@@]43C)[C@H]1CC[C@H]2O | 113% (inactive) | 
29 | COc1ccc2c(c1OC)CN1CCc3cc4c(cc3C1C2)OCO4 (stereo not given) |  | 0.469 µM (active)
30 | CC(=CCCC1=CCC(C2=CC(=O)OC2O)OC1O)CCC1=C(C)CCCC1(C)C (stereo not given) | 106% (inactive) | 
31 | COC(=O)[C@@H](N)CCCN=C(N)N[N+](=O)[O-] | 105% (inactive) | 
32 | CCN1C[C@]2(OC(=O)c3ccccc3NC(C)=O)CC[C@H](OC)[C@@]34[C@H]5CC6[C@@H](OC)C[C@](O)(C(C[C@@H]23)[C@@H]14)[C@@]5(O)[C@@H]6OC | 89% (inactive) | 
33 | NC1=NC(=O)N2CC12 (stereo not given) |  | 2.96 µM (active)
34 | COc1cc(C(=O)N2CC[C@@H](O)[C@@H](N)C2)cc2nc(-c3cc4ccccc4n3CC3CC3)n(C)c12 |  | 0.831 µM (active)
35 | C[C@]12COC(=O)C[C@@H]1CC[C@@H]1[C@H]2CC[C@@]2(C)[C@H]1CC[C@]2(C)O | 80.9% (inactive) | 
36 | CC(N[C@H]1C[C@H]1c1ccccc1)c1ccc2c(c1)OCCO2 (stereo not given in full) | 87.5% (inactive) | 
37 | COc1cc2cc(c1Cl)N(C)C(=O)C[C@H](OC(=O)C(C)C)[C@]1(C)O[C@H]1[C@H](C)[C@@H]1C[C@@](O)(NC(=O)O1)[C@H](OC)C=CC=C(C)C2 | 1.62% (inactive) | 
38 | CC(C)N(CCNC(=O)CN1CCCC1=O)C(C)C | 97.8% (inactive) | 
39 | COC1=C[C@@H]2[C@@H]3Cc4ccc(OC)c(O)c4[C@]2(CCN3C)CC1=O | 89.8% (inactive) | 
40 | CC[C@H]1C=CC=CC[C@@H](C)[C@H](O)[C@@](C)(O)C(=O)[C@@H](C)[C@H](O)[C@@H](C)C(=O)[C@@H](C)[C@H](O)[C@@H](C)C=CC(=O)O[C@@H]2[C@@H](C)[C@H](CC1)O[C@]1(CC[C@H](C)[C@H](C[C@@H](C)O)O1)[C@H]2C |  | 4.69 µM (active)
